This is a sample that favours compounds with a hit; in the whole collection about 2.5% have one here.
PRMT1 inh: PRMT1 methyltransferase inhibitors, primary screen, biochemical, fluorescence polarization. Protein arginine N-methyltransferase 1 (Homo sapiens), Q99873. 1.3% of 370,000 active. inhibition, % at 2.79 µM. AID 652257, 2013. recombinant PRMT1, activity-based probe fluorescence polarization;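 active means inhibition above about 21% made by adding two undisclosed values, limit read from the data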
UHRF1 binding: UHRF1 methylated DNA binding inhibitors, primary screen, counter-screen for MBD2 inhibitor project, biochemical, TR-FRET, human UHRF1, single concentration; E3 ubiquitin-protein ligase UHRF1 (Homo sapiens), Q96T88; UHRF1 binding to methylated oligo; AID 687016, 2013; inhibition, % at 4.4 µM; 0.75% of 370,000 active; in the data active means inhibition above about 21%;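 further: UHRF1 SRA domain binding a hemimethylated CpG hairpin DNA probe; 0% = median of test compound wells and 100% = reference inhibitor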
LEDGF integ inh: blockers of LEDGF/p75-dependent integrase strand transfer – biochemical, TR-FRET, high throughput, primary screen; HIV-1 integrase (with human LEDGF/p75); TR-FRET IN-LEDGF/p75 DNA integration, Eu/Cy5; inhibition, % at 3.7 µM; 0.64% of 370,000 active;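 active means inhibition above the screen-wide mean plus 3 SD, cut at about 13% in these data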;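 further: signal is the Cy5 over europium emission ratio at 671 and 618 nm; 0% = plate median of compound wells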
MBD2 DNA inh: inhibitors of MBD2 binding to methylated DNA, primary screen, biochemical, TR-FRET, DNA-binding domain, human; MBD2 binding to methylated oligonucleotide; inhibition, % at 4.4 µM; 0.31% of 370,000 active; AID 686964, 2013; in the data active means inhibition above about 13%
Target sequence (Q9UBB5 whole entry, looked up, the tested form may be a part): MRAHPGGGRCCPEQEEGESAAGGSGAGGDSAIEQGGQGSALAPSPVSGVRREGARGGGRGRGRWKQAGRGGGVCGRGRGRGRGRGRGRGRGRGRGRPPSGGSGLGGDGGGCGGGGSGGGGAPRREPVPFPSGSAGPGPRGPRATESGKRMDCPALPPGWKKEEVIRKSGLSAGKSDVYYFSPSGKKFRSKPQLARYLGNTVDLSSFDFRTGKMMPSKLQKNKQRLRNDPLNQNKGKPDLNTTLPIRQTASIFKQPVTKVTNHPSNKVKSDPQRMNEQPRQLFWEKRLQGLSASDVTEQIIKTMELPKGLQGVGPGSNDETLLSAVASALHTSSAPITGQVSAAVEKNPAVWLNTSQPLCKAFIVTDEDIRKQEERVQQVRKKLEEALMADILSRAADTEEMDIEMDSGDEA
An asterisk follows results filed as active.

SMILES	PRMT1 inh	UHRF1 binding	LEDGF integ inh	MBD2 DNA inh
COc1ccccc1-n1c(SCC(=O)NC(C)(C)C)nc(O)c(Cc2ccccc2)c1=O	10	22*	0	6
CNc1ccc(Br)cc(C(=O)/C=C/c2cc(OC)ccc2OC)c1=O	26*	-1	10	1
S=c1[nH]nc(-c2ccccc2)n1/N=C/c1ccc(Cl)cc1	22*	1	-5	-1
O=C(c1coc2ccc(O)cc12)C1CC1	2	21*	-5	-10
Cc1ccc(NC(=O)COC(=O)c2ccc3ncsc3c2)c(C)c1	-1	22*	-1	0
CC[C@@]1(C(=O)OC)N[C@H](CN(C)C(=O)Nc2ccc(C)cc2)[C@@H]2C(=O)N(C)C(=O)[C@@H]21	-1	0	4	-4
Cc1cc(Cl)ccc1OCC(=O)OCC(=O)NCCNC(=O)COC(=O)COc1ccc(Cl)cc1C	-2	-1	20*	-5
CC(=O)c1nn(-c2ccc(Cl)cc2)cc1C(=O)c1ccc(C)cc1	5	26*	-4	9
C=C(C)CSc1nc2sc3c(c2c(=O)n1-c1ccccc1)CCN(C)C3	5	-1	1	-1
CCC1CCCCN1CCCNC(=O)c1cn(C)c2ccc(S(=O)(=O)N(C)C3CCCCC3)cc2c1=O (stereo not given)	-5	23*	6	6
COC(=O)c1ccccc1NC(=O)CSc1nnnn1CC(=O)O	-4	-2	4	-5
COC(=O)C[C@@H]1C[C@H]2c3cc(NC(=O)CC4CC4)ccc3O[C@H]2[C@@H](CO)O1	5	1	-2	3
COc1ccc([C@H]2C[C@@H](n3cc(C4CC4)nn3)[C@H](O)CN2CC2CCCCC2)cc1	-3	8	5	3
O=C(NCCSc1c[nH]c2ccccc12)C1CC1	5	45*	-3	1
COC(=O)[C@@]1(Cc2ccc(F)cc2)[C@H]2c3cc(C(=O)N4CCCC4)n(Cc4ccc(C)o4)c3C[C@H]2CN1C(=O)c1ccccc1	24*	1	0	0
CCC(c1nnnn1Cc1ccco1)N(CCN1CCOCC1)Cc1cc2cc(C)ccc2[nH]c1=O (stereo not given)	21*	-2	6	-1
CCOC(=O)N1CCN(C(=O)CC(C)S(=O)(=O)c2cc3c(cc2C)NC(=O)CO3)CC1 (stereo not given)	2	2	-3	8
CCS(=O)(=O)N1Cc2cc(C(=O)NCC3CC3)nc(-c3cccc(-c4cccnc4)c3)c2[C@@H]1CCO	7	4	5	7
COC(=O)C[C@@H]1CC[C@H](NC(=O)Cc2ccccn2)[C@@H](CO)O1	-1	-1	0	4
CCOC1=C2[C@H](c3ccc(Cl)cc3)N(S(=O)(=O)c3ccc(C)cc3)C[C@H]2n2c(=O)n(-c3ccccc3)c(=O)n2C1	-2	-3	1	2
CN(C)C(=O)c1cccc(-c2cnc3c(NC=O)cc(-c4ccccc4Cl)cn23)c1	4	-5	-1	0
COC(=O)c1cc(NC(=O)Cc2ccccc2[N+](=O)[O-])cc(C(=O)OC)c1	-3	-8	2	2
Cc1nc(C(F)(F)F)ccc1C(=O)N1CCC1(C)C(=O)NS(=O)(=O)c1cccc(Cl)c1 (stereo not given)	-2	1	2	2
CC(=O)C1(C(=O)NC2CCCC2)CC(c2ccccn2)=NO1 (stereo not given)	2	-3	5	-3
O=C(COC(=O)c1cc(-c2cccc3ccccc23)nc2ccccc12)NC1CCS(=O)(=O)C1 (stereo not given)	25*	2	-6	-1
SMILES	PRMT1 inh	UHRF1 binding	LEDGF integ inh	MBD2 DNA inh
C/C=C/c1cccc(-c2nc(C(=O)N3CCOCC3)cc3c2[C@@H](CCO)N(C(=O)NC(C)C)C3)c1	0	-3	1	5
CCOc1ccc(S(=O)(=O)Nc2cccc(C(=O)N(C)CC(=O)Nc3ccc(OC)cc3)c2)cc1	-1	-3	44*	-1
O=C1/C(=C/c2cccnc2)SC(=S)N1CC1CCCO1 (stereo not given)	0	-6	2	-7
COC(=O)c1cc(NCc2c(F)cccc2Cl)ccc1N1CCOCC1	7	-2	2	-3
O=C(CN1CCN(c2ccccn2)CC1)NC1CCCC1	-1	24*	1	10
C[C@H]1CN([C@@H](C)CO)S(=O)(=O)c2ccc(Br)cc2O[C@H]1CN(C)C(=O)c1cccnc1	2	24*	-2	3
COc1ccccc1NC(=O)CSc1nnc(CCC(=O)Nc2ccccc2F)n1C	2	21*	-1	4
COc1ccccc1-c1ocnc1C(=O)Nc1ccc(N2CCOCC2)cc1N1CCOCC1	-2	74*	-1	-5
O=C(COC(=O)c1ccc(Cl)c(S(=O)(=O)NCc2ccccc2)c1)NCC1CCCO1 (stereo not given)	2	-3	-3	1
C=C1C(=O)[C@@]23[C@H](O)C[C@@H]4C(C)(C)CC[C@H](O)[C@]4(C)[C@@H]2C[C@H](O)[C@@H]1[C@H]3O	22*	3	3	1
Cn1nc(Cc2n[nH]c(=S)n2C)c2ccccc2c1=O	3	56*	-5	1
CCCc1cc(-c2n[nH]c(C)c2-c2ccc(C(=O)OCC)o2)c(O)cc1O	3	7	-1	3
Cc1ccc(C2=Nc3ccccc3SC(c3cccc([N+](=O)[O-])c3)C2)cc1 (stereo not given)	76*	4	-8	6
CCOC(=O)c1c(-c2ccccc2)c2cc(OC)ccc2n1CCCN(C)C	2	26*	-3	-1
CCOC(=O)C1=C(C)N=c2s/c(=C\c3ccc(OCC(=O)O)c(OC)c3)c(=O)n2C1c1ccc(OC)cc1 (stereo not given)	32*	-5	-2	7
CC1(C)Cc2c(ccc3ccccc23)C(=O)N1	-2	1	3	-9
COc1ccc(-c2nnc(-c3cc4ccccc4oc3=O)o2)cc1	-2	2	8	2
Cc1cc(SCC(=O)c2ccc(O)c(O)c2)nc2ccccc12	24*	7	-2	2
O=C(COC(=O)c1ccc2c(c1)OCO2)Nc1ccccc1F	-1	0	-2	0
Nn1cc(-c2ccccc2)nc1SCC(=O)Nc1ccc(S(N)(=O)=O)cc1	23*	-2	1	-3
CCOC(=O)C1C(C(=O)OCC)C(C)(C)C1N(C)C (stereo not given)	-1	-2	-1	-4
COc1ccc([N+](=O)[O-])c(S(=O)(=O)c2ccccc2)n1	25*	-5	4	-3
CC(C)NC(=O)C1(C)CN(S(C)(=O)=O)CC(=O)N1CCOc1ccccc1 (stereo not given)	-3	40*	3	-5
Cc1ccc(NC(=O)CSC2=Nc3ccccc3C3CC=NN23)c(C)c1 (stereo not given)	8	-2	-1	4
Oc1ccc2ccccc2c1C=NC12CN3CCN(CN(C3)C1)C2	2	-2	24*	-5
Cc1ccc(N2C(=O)c3ccccc3C2C(=O)c2ccc(O)cc2O)cc1 (stereo not given)	24*	13	11	-4
Cc1cc(C)c2cc(C#N)c(NCCCN)nc2c1	-1	-5	-4	2
O=C(c1ccccc1)N1CCCc2ccccc21	0	21*	1	9
O=C1c2oc3ccccc3c(=O)c2C(c2cccc(O)c2)N1CCCN1CCOCC1 (stereo not given)	4	-1	4	-4
CCOc1cc(/C=C2\C(=O)N(CCc3ccc(OC)c(OC)c3)C(C)=C2C(=O)OC)ccc1O	26*	-8	2	-4
